HEK293 viab – counter-screen for SNCA expression inhibitors: cell viability; HEK-293-SNCA-luc viability, GF-AFC fluorescence, 24 h; Potency, µM (doses to about 57.1 µM), actives largely listed as cytotoxic; 150,000 compounds, 0.12% hits; AID 1671193; also: nearly all actives have a fitted effect of over 30% in size
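HEK-293-SNCA-luc cells (1500/well) plated 24 h, then exposed 24 h to a dilution series; GF-AFC added 30 min at 37C, fluorescence 405/540 nm; normalised to medium-only and DMSO wells, Hill fit.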
SNCA expr inh – SNCA gene expression inhibition | HEK-293 SNCA-luciferase knock-in, luminescence, 24 h | 140,000 compounds, 0.17% hits | AID 1671194 | Potency, µM (doses to about 57.2 µM), hits mostly inhibitors; also: nearly all actives have a fitted effect of over 45% in size
KDM5B inh – KDM5B demethylase inhibition | Q9UGL1 | KDM5B demethylase, FDH-coupled NADH fluorescence (FDH is formaldehyde dehydrogenase) | Potency, µM (top dose mostly 57.7 µM), usual class: inhibitors | 220,000 compounds, 2.6% hits; also: nearly all actives have a fitted effect of over 70% in size
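Here, H3K4me3 peptide (12.5 µM in substrate mix) is demethylated by KDM5BΔAP, 200 nM final, after 10 min compound exposure. Formaldehyde product is coupled through FDH (0.25 U/mL in mix) to NADH fluorescence; 30-min ΔRFU feeds dose-response curves.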
IP6K1 inh – blocks human inositol hexakisphosphate kinase 1; Q92551; IP6K1 kinase, ADP-Glo luminescence, 2 h; hits give low values; activity change, % (series mostly up to about 58 µM); 140,000 compounds, 0.81% hits; AID 1645851; in the data active = activity change below about -25%
Target sequence (Q92551 whole entry, looked up): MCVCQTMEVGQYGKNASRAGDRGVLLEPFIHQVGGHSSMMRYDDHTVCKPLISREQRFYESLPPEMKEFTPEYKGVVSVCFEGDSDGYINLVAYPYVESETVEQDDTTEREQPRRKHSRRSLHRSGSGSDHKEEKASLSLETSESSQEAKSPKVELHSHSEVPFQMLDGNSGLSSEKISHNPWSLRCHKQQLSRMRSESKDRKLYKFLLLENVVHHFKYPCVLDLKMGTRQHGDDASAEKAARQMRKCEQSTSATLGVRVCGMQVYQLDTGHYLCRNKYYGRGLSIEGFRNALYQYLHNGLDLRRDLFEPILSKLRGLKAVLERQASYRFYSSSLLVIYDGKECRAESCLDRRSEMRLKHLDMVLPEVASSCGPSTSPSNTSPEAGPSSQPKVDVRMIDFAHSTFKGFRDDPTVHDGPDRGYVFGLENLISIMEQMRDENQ
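ADP-Glo luminescence measures ADP made by human IP6K1 during a 2 h RT reaction with ATP/IP6 (mix at 1.3 mM/130 uM); top library doses 57.5 and 19.1 uM final.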
Hits are given with their value; ! = a repeat was not active. Shown are actives, neighbours in structure and some others; about 2.8% of the full set was active somewhere. Unless noted, calls follow the shape of the dose curve; as a rule, active = well fitted curve in the direction sought with a large enough effect; inconclusive = small, poorly fitted or top-dose-only effect, or another doubt; inactive = no such curve, though single readings can be large; an effect the other way counts as inactive or inconclusive.

Screening O=C(NCc1ccccc1)C1CCN(Cc2ccccc2-c2ccccc2F)CC1 returned IP6K1 inh inactive.
For COCCNC(=O)N[C@@H]1CN(c2ncccn2)C[C@H]1CN(C)C the results were HEK293 viab inactive, SNCA expr inh inactive, KDM5B inh 22.4µM and IP6K1 inh inactive.
O=C(Nc1ccc(=O)n2c1[C@@H]1C[C@@H](CN(C(=O)Nc3ccc(F)cc3)C1)C2)NC1CCCCC1 was read as HEK293 viab inactive, SNCA expr inh inactive, KDM5B inh 20µM and IP6K1 inh inactive.
Cc1noc2c(-c3cccnc3NCC3CCOCC3)cc(-c3ccccc3)nc12 was read as HEK293 viab inactive, SNCA expr inh inactive, KDM5B inh 32µM and IP6K1 inh inactive.
Screening O=C(CCC[C@H]1NC[C@@H]2C[C@H]1CN(Cc1ccccc1)C2)NCCc1cccnc1 returned HEK293 viab inactive, SNCA expr inh inactive, KDM5B inh inconclusive and IP6K1 inh inactive.
Cc1nc2scc(CC(=O)NCCC(C)C)n2c(=O)c1-c1cc(C)n(-c2ccccc2F)n1 was read as HEK293 viab inactive, SNCA expr inh inactive, KDM5B inh inconclusive and IP6K1 inh inactive.
For Cc1cccc(N2CCN(C(=O)c3noc(-c4ccc[nH]c4=O)n3)CC2)c1 the results were HEK293 viab inactive, SNCA expr inh inactive, KDM5B inh 28.2µM and IP6K1 inh inactive.
`O=C(NCc1csc(-c2cnccn2)n1)C1NCCc2[nH]cnc21` (centres undefined) gave HEK293 viab inactive, SNCA expr inh inactive, KDM5B inh 25µM and IP6K1 inh inactive.
Screening O=C(Cn1ccn2nc3c(c2c1=O)CCCCC3)Nc1ccccc1C(F)(F)F returned HEK293 viab inactive, SNCA expr inh inactive, KDM5B inh inconclusive and IP6K1 inh inactive.
`Cc1ccc(-n2ncc3c(N4CCCCCC4)ncnc32)cc1` gave HEK293 viab inactive, SNCA expr inh 2.24µM, KDM5B inh inconclusive and IP6K1 inh inactive.
`Cc1ccc(-c2ccc(CCC(=O)N[C@@H]3CCOC[C@H]3OCC(=O)O)o2)cc1` gave HEK293 viab inactive, SNCA expr inh inactive, KDM5B inh 28.2µM and IP6K1 inh inactive.
Screening O=C(N[C@@H]1CCOC[C@H]1OCCO)c1cccc(-c2ccco2)c1 returned HEK293 viab inactive, SNCA expr inh inactive, KDM5B inh 28.2µM and IP6K1 inh inactive.
O=S(=O)(NCC1Cn2cccc2CN1Cc1cccnc1)c1ccc(F)cc1 (centres undefined) was read as HEK293 viab inactive, SNCA expr inh inactive, KDM5B inh 28µM and IP6K1 inh inactive.
`COc1ccccc1-c1cc(C(=O)NCC#N)c2cnn(C)c2n1` gave IP6K1 inh inactive.
`CSc1ccccc1C(=O)Nc1ccc(CSc2ccccc2)cc1` gave KDM5B inh inactive.
Screening COCCN1Cc2ccc(NCc3ccccc3)nc2C(C)(C(=O)NCc2ccccc2)C1 (centres undefined) returned HEK293 viab inactive, SNCA expr inh inactive, KDM5B inh 28µM and IP6K1 inh inactive.
O=C(c1ccncc1)N1CCC(c2nnc3n2CCNC3)CC1 was read as HEK293 viab inactive, SNCA expr inh inactive, KDM5B inh 35µM and IP6K1 inh inactive.
For COc1ccc(-c2ccc3ncc(Nc4ccc(C(N)=O)cc4)n3n2)cc1OC the results were HEK293 viab inactive, SNCA expr inh inactive, KDM5B inh inactive and IP6K1 inh inactive.
Screening COc1ccc(CN(C)C(=O)Cn2nnnc2CN2CCOCC2)c2cccnc12 returned HEK293 viab inactive, SNCA expr inh inactive, KDM5B inh 22.4µM and IP6K1 inh inactive.
For CCOC(=O)c1cccc(NC(=O)c2ncoc2-c2ccc(OC)c(OC)c2)c1 the results were KDM5B inh inactive.
For CCCNC(=O)C(C)NC(=O)CSc1ccc(NC(C)=O)cc1 (centres undefined) the results were KDM5B inh inactive.
For COCCN1C(=O)c2ccccc2C(C(=O)NCc2ccccc2Cl)C12CCCC2 (centres undefined) the results were HEK293 viab inactive, SNCA expr inh inactive, KDM5B inh inconclusive and IP6K1 inh inactive.
Screening C[C@@H]1C(=O)O[C@H]2[C@H]1CC[C@@]1(C)Cc3sc(NC(=O)c4ccc(F)c(Cl)c4)nc3[C@@H](C)[C@H]21 returned HEK293 viab inactive, SNCA expr inh inactive, KDM5B inh 28µM and IP6K1 inh inactive.
Screening Cn1ncc2c(C(=O)Nc3cccc(F)c3)cc(-c3cccc(F)c3)nc21 returned IP6K1 inh inactive.
Screening NC(=O)[C@@H]1CN(C(=O)c2cccc3c2OC(F)(F)O3)[C@H]2c3ccccc3O[C@@H]12 returned IP6K1 inh inactive.
Cc1ccc(C(=O)NCc2nnc3c(-c4nc(C5CC5)no4)cccn23)cc1C was read as HEK293 viab inactive, SNCA expr inh inactive, KDM5B inh 10µM and IP6K1 inh inactive.
`Cc1oc2ccn(Cc3ccc(F)cc3)c(=O)c2c1C(=O)O` gave HEK293 viab inactive, SNCA expr inh inactive, KDM5B inh inactive and IP6K1 inh inactive.
`C=CCn1cc2c3c(cccc31)[C@H](CC(C)C)N[C@H](C(=O)NCCN(C)C)C2` gave HEK293 viab inactive, SNCA expr inh inactive, KDM5B inh 32µM and IP6K1 inh inactive.
O=C(Nc1cccc(-c2nnc3n2CCCC3)c1)c1cc(-c2ccccc2)n[nH]1 was read as HEK293 viab inactive, SNCA expr inh inactive, KDM5B inh inconclusive and IP6K1 inh inactive.
Screening CC(C)c1ccc(CNC(=O)c2ccc(Cn3ccn4nc5c(c4c3=O)CCCC5)cc2)cc1 returned HEK293 viab inactive, SNCA expr inh inactive, KDM5B inh 28µM and IP6K1 inh inactive.
For O=C(c1ccccc1)N1CCC2(CC1)NCc1ccccc1NC2=O the results were HEK293 viab inactive, SNCA expr inh inactive, KDM5B inh 89µM and IP6K1 inh inactive.
For CNC(=O)c1cc(NC(=O)C2CCC2)cc2nc(C)ccc12 the results were HEK293 viab inactive, SNCA expr inh inactive, KDM5B inh 31.6µM and IP6K1 inh inactive.
`CN(C)C(=O)c1ccccc1Br` gave KDM5B inh inactive.
For COc1ccc(-c2nc(CSCC(=O)N3CCN(c4cc(Cl)ccc4C)CC3)c(C)o2)cc1 the results were HEK293 viab inconclusive, SNCA expr inh inconclusive, KDM5B inh inconclusive and IP6K1 inh inactive.
For CNC(=O)Cn1nc(C(=O)N2CCC3(CC2)[C@H](O)C[C@@H]3O)cc1C the results were HEK293 viab inactive, SNCA expr inh inactive, KDM5B inh inactive and IP6K1 inh inactive.
`Cc1ccc2c(COC(=O)c3cc(S(=O)(=O)N(C)C)ccc3N3CCCCC3)cc(=O)oc2c1` gave KDM5B inh inactive.
O=c1cc(-c2ccccn2)oc2c(Nc3cccnc3)nccc12 was read as HEK293 viab inactive, SNCA expr inh inactive, KDM5B inh inconclusive and IP6K1 inh inactive.
`COc1ccc(OC)c(CN2CCNc3cnc(Nc4ccccc4)cc3C2)c1` gave HEK293 viab inactive, SNCA expr inh inactive, KDM5B inh 35.5µM and IP6K1 inh inactive.
